# From PubChem BioAssay AID686971 (National Center for Advancing Translational Sciences (NCATS), 2013)
# The campaign covered roughly 360,000 compounds. About 7,500 (2.1%) were called active. Roughly 8% stayed inconclusive and do not appear here. The list comes from a sample in which actives are over-represented; it also holds similar structures and randomly drawn compounds. Unmarked numbers belong to inactive results. Calls come from the whole dose curve; as a rule, active = well fitted cell-killing curve with a large enough effect; inconclusive = small, poorly fitted or top-dose-only effect, or effect the other way, or another doubt; inactive = no such curve, though single readings can be large or run the other way.
# Experiment: qHTS for induction of synthetic lethality in tumor cells producing 2HG: qHTS for the HT-1080-IDH1KD cell line;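 for activity, negative = toxicity: 0% = DMSO wells and -100% = cell-free medium wells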
# Conditions: HT-1080 IDH1 knockdown viability, ATP luminescence, 48 h; series mostly up to 46.1 µM; activity, negative = toxicity: at the top concentration
# Summary of the method: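 Using the IDH1-knockdown HT-1080 line run in the same batch and compound series as the NT line, viability after 48 h at 37 °C was determined by CellTiter-Glo luminescence and expressed as % activity.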
# Potency is the fitted concentration of half-maximal effect.
SMILES,"activity, negative = toxicity [%]",Potency
Cc1ccccc1Nc1nc(-c2cccnc2)cs1,4.29,
CNC[C@H]1OCc2cnnn2CCCC(=O)N([C@H](C)CO)C[C@@H]1C,16.1,
Cc1sc2ncnc(SCC(=O)NC3CCS(=O)(=O)C3)c2c1C (stereo not given),-2.68,
CCOC(=O)c1ccc(NC(=O)c2nc[nH]c2C(=O)NCc2ccccc2)cc1,9.29,
C[C@]12CC[C@H](O)CC1=CCC1C2CC[C@@]2(C)C1CC[C@@H]2NC(=O)CCC(=O)O (stereo not given in full),23.9,
Cc1cccc(C(=O)Nc2ccc(C(=O)N/N=C/c3cccc(C)n3)cc2)c1,-19.7,
Cc1cc(Cl)ccc1C(=O)C1CCCN(C(=O)c2ccc3c(c2)OCO3)C1 (stereo not given),-12,
CC(C)(O)C#Cc1ccc(CN2CCC(CO)(CCc3ccccc3)CC2)cc1,-15,
CC(=O)Nc1ccc(NC(=O)COC(=O)c2ccccc2C(=O)c2ccccc2)cc1,-3.82,
C[C@@H]1CN([C@@H](C)CO)C(=O)CCCn2cc(nn2)CO[C@H]1CN(C)S(=O)(=O)c1ccc(-n2cccn2)cc1,0.687,
O=C(CC[C@H]1O[C@@H](n2ccc(=O)[nH]c2=O)[C@H](O)[C@@H]1O)N[C@H](Cc1ccccc1)C(=O)NCCCN1CCCC1=O,-0.192,
O=C(NCCC1=CCCCC1)C1CCN(Cc2cnn(-c3ccccc3)c2-n2cccc2)CC1,,25.9 µM (active)
CCc1nc2c(OCc3ccc(F)c(F)c3)cccn2c1N(C)C(=O)c1ccco1,0.0356,
CC[C@]1(O)CC2CN(CCc3c([nH]c4ccccc34)[C@@](C(=O)OC)(c3cc4c(cc3OC)N(C=O)[C@H]3[C@@](O)(C(=O)OC)[C@H](OC(C)=O)[C@]5(CC)C=CCN6CC[C@]43[C@@H]65)C2)C1 (stereo not given in full),,0.184 µM (active)
O=C(/C=C/c1ccc(N2CCOCC2)cc1)c1ccccc1,-25.3,
O=C(CNC(=O)c1cccs1)N/N=C/c1cccc(Br)c1,16.4,
CC(=O)NN=C(C)c1ccc(NC(=O)C2CC2)cc1,-0.362,
COc1ccc(CN2C[C@H]3CON(C)[C@H]3C[C@H]2c2ccc(-c3cccc(F)c3)cc2)cc1,-23,
CCC(C(=O)OCC(=O)Nc1ccccc1-c1ccccc1)c1ccccc1 (stereo not given),3.86,
CCCNC(=O)C1(C)CCCN(C(=O)c2oc3ccccc3c2C)C1 (stereo not given),2.01,
Cc1ccccc1NC(=O)CSc1nc2ccc(Nc3nc(N4CCOCC4)nc(N4CCOCC4)n3)cc2s1,-4.33,
CC(C)OC(=O)c1ccc(NCc2cc(O)ccc2O)cc1Cl,,23.1 µM (active)
COc1ccc(N)cc1NC(=O)CN1CCOCC1,1.47,
CC(=O)NCC(=O)NC1CCCc2c1cnn2-c1ccccc1F (stereo not given),4.51,
COc1cc(Br)cc(/C=N/c2ncn[nH]2)c1O,,15.8 µM (active)

SMILES,"activity, negative = toxicity [%]",Potency
O=c1[nH]c(CCl)nc2cc(-c3ccc(Cl)cc3)sc12,,11.6 µM (active)
Cc1cc(C)nc(NS(=O)(=O)c2ccc(N3C(=O)C4CCCCC4C3=O)cc2)n1 (stereo not given),16.3,
Cc1cccc(C)c1-n1nnnc1C(CCc1ccccc1)N1CCN(C/C=C/c2ccccc2)CC1 (stereo not given),18.2,
C[C@H](CO)N1C[C@H](C)[C@@H](CN(C)C(=O)c2cccc(F)c2)Oc2cc(-c3cncnc3)ccc2S1(=O)=O,2.86,
Cc1ccccc1-c1nc(NC(C)C)nc2cc(-c3ccccc3)sc12,-18.6,
CC(Sc1ccc(S(=O)(=O)N2CCN(C)CC2)cn1)C(=O)NC1CCCC(C)C1C (stereo not given),-7.37,
O=C(Nc1cccc2cccnc12)c1ccc2sc([C@H]3C[C@H](O)[C@@H](CO)O3)nc2c1,-23.2,
Nc1nc(CSc2nnnn2-c2ccccc2)nc(Nc2ccccc2)n1,-11,
CCOC(=O)[C@H]1Nc2ccc(Cl)cc2[C@@H]2[C@H]1C1CC(c3ccccc31)N2C(=O)OCc1ccccc1 (stereo not given in full),-15.7,
c1cc(-c2ccc3[nH]ccc3c2)n2ccnc2c1,-28,
CCOC(=O)C1CCCN(C(=O)c2ccc(N(C)C)cc2)CC1 (stereo not given),18.3,
CC(C)n1c(-c2cccs2)nc2ccccc21,-1.39,
COc1cc2c(=O)n(C)c3ccccc3c2cc1OC,10.9,
COC(=O)c1cc(NC(=O)Cc2ccccc2[N+](=O)[O-])ccc1Cl,0.649,
CC(CN1CCOCC1)OC(=O)c1ccc(Cl)cc1Cl (stereo not given),1.51,
CSc1ncnc2c1ncn2CCCNCC(C)c1ccccc1 (stereo not given),0.421,
C[C@H](NC(=O)[C@@H]1CCCN1C(=O)[C@@H]1CCCN1C(=O)c1ccccc1)c1ccccc1,7.53,
O=[N+]([O-])c1cccc(C=NN=Cc2ccccc2O)c1,7.79,
COc1ccc(CNC(=O)/C(C#N)=C/c2cccc(OC)c2OC)cc1,,25.9 µM (active)
CCCc1ccc(S(=O)(=O)N2CCN(C(=O)c3cc(C)on3)CC2)cc1,-0.945,
Cc1nn(-c2ccccc2)c(Cl)c1/C=N/NC(=O)c1nn(C)cc1[N+](=O)[O-],-29.8,
CCCCN(C=O)c1c(CC)nc2c(OCc3ccccc3C(=O)OC)cccn12,-11.3,
CCCCCCCCn1c2c(c(=N)c3c1CCC3)CCCC2,,8.2 µM (active)
CC1(C)CN(Cc2cccnc2)C(=O)[C@H]1CC(=O)Nc1ccc(Br)cc1,0.941,
Cc1cccc(NC(=O)c2nc(S(=O)(=O)Cc3ccccc3)ncc2Cl)c1,,6.51 µM (active)
